# Data as given in the supplement of paper PMC11865577.
# System: SARS-CoV-2 low-rank motif (SARS-low)
# Assay: normalised indicator fluorescence (fraction of RNA + indicator signal without compound); higher = less displacement of indicator (weaker competition)
# Details: compound concentration: 5 uM; 30 min; indicator: TO-PRO-1 0.1 uM; RNA concentration: 0.1 uM
# In short: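 Displacement screen in 96-well plates: TO-PRO-1 or TO-PRO-3 indicator with RNA in 20 mM phosphate pH 7.0, 20 mM NaCl, 80 mM KCl. Each compound was added as 0.25 μL of 1 mM DMSO stock (about 5 uM final), and fluorescence was read after 30 min on an Infinite 200 PRO (excitation 485 or 620 nm). Values are indicator fluorescence after subtracting the buffer-plus-indicator blank, divided by the no-compound RNA-plus-indicator signal. Each is the mean of two independent experiments.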
row,SMILES,normalised indicator fluorescence
1,NC(=O)c1ccccc1Nc1ccnc(Nc2cccc(O)c2)n1,1.1
2,COC(=O)C1=CC[C@@]23CC[C@@H]([C@@](C)(/C=C/C=C(\C)C(=O)O)OC2=O)[C@@]3(OC(C)=O)CC1 [Pseudolaric Acid B],0.981
3,COC1=C2C[C@@H](C)C[C@H](OC)[C@H](O)[C@@H](C)/C=C(\C)[C@H](OC(N)=O)[C@@H](OC)/C=C\C=C(/C)C(=O)NC(=CC1=O)C2=O [Geldanamycin],1.15
4,O=C(O)CCc1ccc(O)cc1O [Hydroumbellic acid],1.15
5,CCNC(=O)c1noc(-c2cc(C(C)C)c(O)cc2O)c1-c1ccc(CN2CCOCC2)cc1 [Luminespib],1.01
6,CCNC(=O)c1[nH]nc(-c2cc(Cl)c(O)cc2O)c1-c1ccc(OC)cc1,1.25
7,Cc1c(F)cc(C(=O)NC2CC2)cc1-c1ccc(C(=O)NCC(C)(C)C)cn1 [Losmapimod],1.24
8,O=C(Nc1nc2ccc(NC(=O)C34CC5CC(CC(C5)C3)C4)cc2s1)c1ccccc1,1.49
9,N#CC(c1ccnc(OCc2ccc(CN3CCOCC3)cc2)n1)c1nc2ccccc2s1 (stereo unspecified),1.59
10,COc1ccc(-c2coc3cc(O)ccc3c2=O)cc1O [Calycosin],1.4
11,O=c1c(O)c(-c2ccccc2)oc2cc(O)cc(O)c12 [Galangin],1.12
12,O=C1O[C@H]([C@@H](O)CO)C(O)=C1O [L(+)-Ascorbic acid],1.18
13,CC(C)c1cc(-c2n[nH]c(=O)n2-c2ccc3c(ccn3C)c2)c(O)cc1O [Ganetespib],1.26
14,Oc1ccc(-c2nc(-c3ccc(F)cc3)c(-c3ccncc3)[nH]2)cc1,1.2
15,C[C@H]1Oc2cc(cnc2N)-c2c(nn(C)c2C#N)CN(C)C(=O)c2ccc(F)cc21 [Lorlatinib],1.13
16,O=C1c2c(O)cc(O)cc2OC(c2ccc(O)c(O)c2)C1O (stereo unspecified) [Taxifolin],1.25

row,SMILES,normalised indicator fluorescence
1,Cc1cc(NC(=O)c2cccc(NC(=O)/C=C/CN(C)C)c2)ccc1Nc1nccc(-c2cccnc2)n1,0.999
2,O=c1cc(-c2ccc(O)cc2)oc2cc(O)cc(O)c12 [Apigenin],1.22
3,O=c1ccc2ccc(O)c(O)c2o1 [Daphnetin],1.04
4,O=C(NC(Cc1cc(=O)[nH]c2ccccc12)C(=O)O)c1ccc(Cl)cc1 (stereo unspecified) [Rebamipide],1.3
5,CN(NC(=O)CC(=O)NN(C)C(=S)c1ccccc1)C(=S)c1ccccc1 [Elesclomol],1.17
6,NNC(=O)c1ccncc1 [Isoniazid],1.12
7,CC(=O)O[C@H]1C[C@@]2(C)[C@@H](C[C@@H](O)[C@H]3[C@@]4(C)CC[C@@H](O)[C@@H](C)[C@@H]4CC[C@@]32C)/C1=C(\CCC=C(C)C)C(=O)O [Fusidine],1.26
8,CC1(C)C=Cc2c(ccc3c2OC[C@@H](c2ccc(O)cc2O)C3)O1 [Glabridin],1.12
9,O=c1cc(-c2ccccc2)oc2cc(O)c(O)c(O)c12 [Baicalein],0.791
10,CCc1oc2ccccc2c1C(=O)c1cc(Br)c(O)c(Br)c1 [Benzbromarone],1.02
11,COc1ccc([C@@H]2OC[C@H]3[C@@H]2CO[C@@H]3c2ccc(O[C@@H]3O[C@H](CO)[C@@H](O)[C@H](O)[C@H]3O)c(OC)c2)cc1OC [Forsythin],1.1
12,COC(=O)c1ccc([C@H]2c3[nH]c4ccccc4c3C[C@H](C(=O)OC)N2C(=O)CCl)cc1,1
13,O=c1cc(-c2ccc(O)c(-c3c(O)cc(O)c4c(=O)cc(-c5ccc(O)cc5)oc34)c2)oc2cc(O)cc(O)c12 [Amentoflavone],1.31
14,COc1ccc(C2CC(=O)c3c(O)cc(OC4OC(COC5OC(C)C(O)C(O)C5O)C(O)C(O)C4O)cc3O2)cc1OC (stereo unspecified) [Methyl hesperidin],1.08
15,CC1(C)OC(=O)C=C[C@]2(C)[C@H]3CC[C@@]4(C)[C@H](c5ccoc5)OC(=O)[C@H]5O[C@]54[C@]3(C)C(=O)C[C@@H]12 [Obacunone],1.14
